PubChem BioAssay AID1159580 (chemical genetic matrix, 2015)
Among all 5,500 compounds or so, about 2,000 (36%) were called active. Roughly 18% stayed inconclusive and do not appear here. Cut-off read from the data, not from the text of the source: active = normalized growth mostly below about 0.91 (no sharp cut-off); inconclusive = no clear call, values can overlap the other calls; inactive = mostly above about 0.92. Some of the results follow.

Experiment: chemical genetic growth profiling, strain panel (AID 1159580);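 note: tested at 20 µM; growth read once vehicle control cultures reached saturation at 30 °C; 1 = growth at the plate median or of vehicle wells; lower values mean less growth of the strain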
Settings: growth OD

Measured: normalized growth

CC1NC(=O)NC1=O (stereo unspecified)
inactive: S. cerevisiae deletion strains, locus YAL013W, strain DEP1, hits give low values 0.968 | S. cerevisiae deletion strains, locus YBR021W, strain FUR4, hits give low values 1.01 | S. cerevisiae deletion strains, locus YBR229C, strain ROT2, hits give low values 0.996 | S. cerevisiae deletion strains, locus YCL029C, strain bik1, hits give low values 1.01 | S. cerevisiae deletion strains, locus YDL035C, strain GPR1, hits give low values 0.987 | S. cerevisiae deletion strains, locus YDL074C, strain BRE1, hits give low values 1 | S. cerevisiae deletion strains, locus YDL101C, strain DUN1, hits give low values 1 | S. cerevisiae deletion strains, locus YDL134C, strain PPH21, hits give low values 1.01 | S. cerevisiae deletion strains, locus YDL185W, strain tfp1, hits give low values 1.01 | S. cerevisiae deletion strains, locus YDL192W, strain arf1, hits give low values 1.01 | S. cerevisiae deletion strains, locus YDR101C, strain arx1, hits give low values 1 | S. cerevisiae deletion strains, locus YDR150W, strain NUM1, hits give low values 1.02 | S. cerevisiae deletion strains, locus YDR162C, strain NBP2, hits give low values 1 | S. cerevisiae deletion strains, locus YDR318W, strain mcm21, hits give low values 1.02 | S. cerevisiae deletion strains, locus YDR388W, hits give low values 1.01 | S. cerevisiae deletion strains, locus YDR502C, strain sam2, hits give low values 1.01 | S. cerevisiae deletion strains, locus YEL061C, strain CIN8, hits give low values 0.997 | S. cerevisiae deletion strains, locus YER110C, hits give low values 1.01 | S. cerevisiae deletion strains, locus YER155C, strain BEM2, hits give low values 0.995 | S. cerevisiae deletion strains, locus YER167W, strain BCK2, hits give low values 0.998 | S. cerevisiae deletion strains, locus YGL078C, strain dbp3, hits give low values 1.01 | S. cerevisiae deletion strains, locus YGL086W, strain mad1, hits give low values 1.02 | S. cerevisiae deletion strains, locus YGL248W, strain PDE1, hits give low values 1.01 | S. cerevisiae deletion strains, locus YGR078C, strain PAC10, hits give low values 1.01 | S. cerevisiae deletion strains, locus YGR135W, strain pre9, hits give low values 1.01 | S. cerevisiae deletion strains, locus YGR229C, strain SMI1, hits give low values 0.986 | S. cerevisiae deletion strains, locus YGR252W, strain gcn5, hits give low values 1.02 | S. cerevisiae deletion strains, locus YHR030C, strain SLT2, hits give low values 1 | S. cerevisiae deletion strains, locus YHR079C, strain IRE1 (second series), hits give low values 1 | S. cerevisiae deletion strains, locus YHR094C, strain hxt1, hits give low values 1.01 | S. cerevisiae deletion strains, locus YHR129C, strain ARP1, hits give low values 0.999 | S. cerevisiae deletion strains, locus YHR200W, strain rpn10, hits give low values 1.01 | S. cerevisiae deletion strains, locus YIL066C, strain RNR3, hits give low values 0.99 | S. cerevisiae deletion strains, locus YIL073C, strain SPO22, hits give low values 1.07 | S. cerevisiae deletion strains, locus YIL125W, strain kgd1, hits give low values 1.02 | S. cerevisiae deletion strains, locus YIR030C, strain dcg1, hits give low values 1 | S. cerevisiae deletion strains, locus YJL095W, strain BCK1, hits give low values 0.986 | S. cerevisiae deletion strains, locus YJL134W, strain LCB3, hits give low values 0.994 | S. cerevisiae deletion strains, locus YJL168C, strain set2, hits give low values 1 | S. cerevisiae deletion strains, locus YJL187C, strain SWE1 (second series), hits give low values 0.999 | S. cerevisiae deletion strains, locus YJR043C, strain POL32, hits give low values 1.01 | S. cerevisiae deletion strains, locus YJR075W, strain HOC1, hits give low values 0.993 | S. cerevisiae deletion strains, locus YKL009W, strain mrt4, hits give low values 1.03 | S. cerevisiae deletion strains, locus YKL068W, hits give low values 1.01 | S. cerevisiae deletion strains, locus YKL085W, strain MDH1 (second series), hits give low values 1 | S. cerevisiae deletion strains, locus YKL085W, strain MDH1, hits give low values 1 | S. cerevisiae deletion strains, locus YKL190W, strain CNB1, hits give low values 1 | S. cerevisiae deletion strains, locus YKR001C, strain vps1, hits give low values 1.02 | S. cerevisiae deletion strains, locus YLR039C, strain RIC1, hits give low values 1.02 | S. cerevisiae deletion strains, locus YLR058C, strain SHM2, hits give low values 1 | S. cerevisiae deletion strains, locus YLR102C, strain apc9, hits give low values 1.01 | S. cerevisiae deletion strains, locus YLR262C, strain YPT6, hits give low values 1.02 | S. cerevisiae deletion strains, locus YLR268W, strain sec22, hits give low values 1 | S. cerevisiae deletion strains, locus YLR330W, strain CHS5, hits give low values 1 | S. cerevisiae deletion strains, locus YLR342W, strain FKS1 (second series), hits give low values 1 | S. cerevisiae deletion strains, locus YLR371W, strain rom2, hits give low values 1.01 | S. cerevisiae deletion strains, locus YLR418C, strain cdc73, hits give low values 1.01 | S. cerevisiae deletion strains, locus YML016C, strain PPZ1, hits give low values 1 | S. cerevisiae deletion strains, locus YML032C, strain rad52, hits give low values 1.02 | S. cerevisiae deletion strains, locus YML124C, strain tub3, hits give low values 1.01 | S. cerevisiae deletion strains, locus YMR078C, strain ctf18, hits give low values 1.01 | S. cerevisiae deletion strains, locus YMR223W, strain ubp8, hits give low values 1.01 | S. cerevisiae deletion strains, locus YMR263W, strain SAP30, hits give low values 0.994 | S. cerevisiae deletion strains, locus YMR307W, strain GAS1, hits give low values 0.983 | S. cerevisiae deletion strains, locus YNL067W, strain RPL9B, hits give low values 1 | S. cerevisiae deletion strains, locus YNL128W, strain TEP1, hits give low values 0.975 | S. cerevisiae deletion strains, locus YNL153C, strain GIM3, hits give low values 1.01 | S. cerevisiae deletion strains, locus YNL233W, strain BNI4, hits give low values 1 | S. cerevisiae deletion strains, locus YNL250W, strain rad50, hits give low values 1.01 | S. cerevisiae deletion strains, locus YNL271C, strain bni1, hits give low values 1 | S. cerevisiae deletion strains, locus YNL298W, strain CLA4, hits give low values 1.02 | S. cerevisiae deletion strains, locus YNL307C, strain MCK1, hits give low values 1.02 | S. cerevisiae deletion strains, locus YNL322C, strain KRE1, hits give low values 0.991 | S. cerevisiae deletion strains, locus YNR052C, strain pop2, hits give low values 1 | S. cerevisiae deletion strains, locus YOL006C, strain TOP1, hits give low values 1 | S. cerevisiae deletion strains, locus YOL012C, strain htz1 0.89 | S. cerevisiae deletion strains, locus YOL147C, strain pex11, hits give low values 1.02 | S. cerevisiae deletion strains, locus YOR061W, strain CKA2, hits give low values 0.998 | S. cerevisiae deletion strains, locus YOR069W, strain VPS5, hits give low values 0.998 | S. cerevisiae deletion strains, locus YOR136W, strain idh2, hits give low values 1.02 | S. cerevisiae deletion strains, locus YOR144C, strain elg1, hits give low values 1.01 | S. cerevisiae deletion strains, locus YOR184W, strain ser1, hits give low values 1.03 | S. cerevisiae deletion strains, locus YOR316C, strain cot1, hits give low values 1 | S. cerevisiae deletion strains, locus YPL055C, strain LGE1, hits give low values 0.986 | S. cerevisiae deletion strains, locus YPL241C, strain CIN2, hits give low values 1 | S. cerevisiae deletion strains, locus YPR119W, strain clb2, hits give low values 1.01 | S. cerevisiae deletion strains, locus YPR141C, strain kar3, hits give low values 1.01 | S. cerevisiae deletion strains, locus YPR163C, strain tif3, hits give low values 1.02 | S. cerevisiae deletion strains, locus YPR167C, strain met16, hits give low values 1.01 | S. cerevisiae deletion strains, strain wtn01, hits give low values 1.01 | S. cerevisiae strains, strain wild type, hits give low values 0.98
